# Data published in a collection of fitness landscapes (doi:10.1126/science.1257360).
# Whole data set: some 140,000 sequences, median “enrichment ratio after two sorts for PhoP signalling” near 0, cut for the highest 2% near 11. This excerpt belongs to a sample that is enriched for the highest values.
# B1: PhoQ; a variant is named by its letters at X, in order, P23837 (parent)
# chain: MKKLLRLFFPLSLRVRFLLATAAVVLVLSLAYGMVALIGYSVSFDKTTFRLLRGESNLFYTLAKWENNKLHVELPENIDKQSPTMTLIYDENGQLLWAQRDVPWLMKMIQPDWLKSNGFHEIEADVNDTSLLLSGDHSIQQQLQEVREDDDDAEMTHSVAVNVYPATSRMPKLTIVVVDTIPVELKSSYMVWSWFIYVLSANLLLVIPLLWVAAWWSLRPIEALAKEVRELEEHNRELLNPATTRELTSLVRNLNRLLKSERERYDKYRTTLTDLTHSLKTPLXXLQXXLRSLRSEKMSVSDAEPVMLEQISRISQQIGYYLHRASMRGGTLLSRELHPVAPLLDNLTSALNKVYQRKGVNISLDISPEISFVGEQNDFVEVMGNVLDNACKYCLEFVEISARQTDEHLYIVVEDDGPGIPLSKREVIFDRGQRVDTLRPGQGVGLAVAREITEQYEGKIVAGESMLGGARMEVIFGRQHSAPKDE
# Variants of: B1
# Assay: enrichment ratio after two sorts for PhoP signalling (ratio (wild type AVST 3.29)); higher = more functional
# Details: with PhoP (E. coli)
row,Variant,enrichment ratio
1,WMFH,≤ 0.25
2,WHID,≤ 0.25
3,WSCR,≤ 0.25
4,TVMI,1.87
5,WGFP,≤ 0.25
6,HKEM,≤ 0.25
7,ESDT,≤ 0.25
8,QSHP,≤ 0.25
9,QSWY,7.32
10,KSNM,≤ 0.25
11,QSTD,≤ 0.25
12,QYMG,≤ 0.25
13,QYWI,≤ 0.25
14,QSHQ,22.4
15,QENM,≤ 0.25
16,QSNM,13.1
17,KSDY,≤ 0.25
18,QSDY,14.5
19,QYWG,16.3
20,HQNG,≤ 0.25
21,FDDI,≤ 0.25
22,SMYF,≤ 0.25
23,YYYI,≤ 0.25
24,FAGN,≤ 0.25
25,ICGK,≤ 0.25

row,Variant,enrichment ratio
1,IRTW,≤ 0.25
2,QVHC,≤ 0.25
3,QRHC,≤ 0.25
4,QSDM,13.7
5,QPWD,≤ 0.25
6,FFDM,≤ 0.25
7,KSDM,≤ 0.25
8,QGDM,27.5
9,QPDM,≤ 0.25
10,QRWD,≤ 0.25
11,QLHC,21.3
12,QGGM,4.35
13,QSWD,22.4
14,WGMH,≤ 0.25
15,ANRC,≤ 0.25
16,KGAG,≤ 0.25
17,TIPQ,≤ 0.25
18,PTHR,≤ 0.25
19,QRAL,≤ 0.25
20,MEAL,8.16
21,GGAL,4.27
22,TGAL,15.9
23,NAAL,≤ 0.25
24,TAAL,11.4
25,NGAL,≤ 0.25

row,Variant,enrichment ratio
1,KAAL,1.81
2,MGAL,15.5
3,TEAL,14.7
4,RGAL,0.701
5,NEAL,≤ 0.25
6,EAAP,≤ 0.25
7,LSEF,≤ 0.25
8,DGFG,≤ 0.25
9,EQRH,≤ 0.25
10,KHEV,≤ 0.25
11,INFP,≤ 0.25
12,TDLE,≤ 0.25
13,NRFY,≤ 0.25
14,VSYR,≤ 0.25
15,PTNE,≤ 0.25
16,FSIC,≤ 0.25
17,PHTQ,≤ 0.25
18,QAAL,3.3
19,FFAL,≤ 0.25
20,QGAL,15.6
21,LMWN,≤ 0.25
22,HINH,≤ 0.25
23,KPLN,≤ 0.25
24,FSLS,9.54
25,NSLN,≤ 0.25

row,Variant,enrichment ratio
1,KSLS,≤ 0.25
2,TSLS,15.9
3,TSLA,16.6
4,TSLN,16.9
5,TSWI,3.63
6,KSLN,≤ 0.25
7,KSLA,≤ 0.25
8,KSLT,≤ 0.25
9,TSLT,13.3
10,FSLT,7.83
11,YNRN,≤ 0.25
12,VLSY,0.334
13,DDLI,≤ 0.25
14,ARIV,≤ 0.25
15,HMEL,≤ 0.25
16,PRTC,≤ 0.25
17,INYQ,≤ 0.25
18,ICWY,≤ 0.25
19,RSTG,≤ 0.25
20,YLPW,≤ 0.25
21,WEVD,≤ 0.25
22,ANLP,≤ 0.25
23,GSGM,8.45
24,TPLF,≤ 0.25
25,GSLM,20.9

row,Variant,enrichment ratio
1,GSFM,≤ 0.25
2,GNLF,6.83
3,GSLF,11.4
4,KGAD,≤ 0.25
5,MQRI,≤ 0.25
6,EYAR,≤ 0.25
7,AEMT,5.41
8,AEMF,≤ 0.25
9,AEYG,36.3
10,AEEG,≤ 0.25
11,AEHG,≤ 0.25
12,AEMG,14.3
13,AEGG,≤ 0.25
14,ADYG,≤ 0.25
15,AIYG,0.334
16,AEIG,21.9
17,AEMS,31
18,QPAL,≤ 0.25
19,QTTM,≤ 0.25
20,SAVI,3.04
21,NWIW,≤ 0.25
22,RGNN,≤ 0.25
23,GTDL,≤ 0.25
24,AEMA,25.6
25,AEGA,11

row,Variant,enrichment ratio
1,AGMA,5.7
2,IMTE,≤ 0.25
3,PMNV,≤ 0.25
4,YHPY,≤ 0.25
5,TNGH,7.13
6,QASI,12.8
7,TASK,0.795
8,TATS,19.8
9,TATH,3.27
10,TATC,7.1
11,TASS,13.4
12,NASS,≤ 0.25
13,NASI,≤ 0.25
14,TASI,12.5
15,KASI,≤ 0.25
16,KASS,1.62
17,QRSI,≤ 0.25
18,MVMH,≤ 0.25
19,DHNH,≤ 0.25
20,TATG,18
21,TASC,12.7
22,KATG,≤ 0.25
23,NASC,≤ 0.25
24,KASC,≤ 0.25
25,NATG,≤ 0.25

row,Variant,enrichment ratio
1,FSNY,≤ 0.25
2,TWVT,≤ 0.25
3,GCIG,12.8
4,GCMG,16.9
5,GNIG,1.98
6,GCCI,5.84
7,GQIG,23.8
8,GYIG,≤ 0.25
9,GTIG,1.96
10,GCGG,≤ 0.25
11,QCCG,≤ 0.25
12,GCCG,18.1
13,GCVG,≤ 0.25
14,GQIV,0.651
15,LGAY,≤ 0.25
16,SVEV,≤ 0.25
17,YSQV,≤ 0.25
18,KMDL,≤ 0.25
19,NRSD,≤ 0.25
20,TNRT,≤ 0.25
21,FPTD,≤ 0.25
22,IEAY,≤ 0.25
23,AVTL,12.5
24,AITL,24.3
25,TKTL,16

row,Variant,enrichment ratio
1,AMTL,4.39
2,AHTL,6.56
3,AVWL,≤ 0.25
4,AVEL,≤ 0.25
5,AETL,15.1
6,MKTL,≤ 0.25
7,HKTL,≤ 0.25
8,MHYL,≤ 0.25
9,ALHS,≤ 0.25
10,THYA,≤ 0.25
11,TPED,≤ 0.25
12,WDQY,≤ 0.25
13,IFCF,≤ 0.25
14,AKTL,12.5
15,ANTL,12.9
16,KLTL,≤ 0.25
17,ALTL,15.2
18,KKTL,≤ 0.25
19,LLTL,≤ 0.25
20,ADTL,≤ 0.25
21,ASTL,20.2
22,AWTL,≤ 0.25
23,ASEL,3.67
24,VRTL,≤ 0.25
